Laboratory results as given in PubChem BioAssay (NCATS).
Inconclusive results are not listed. A call without a number means that no potency is given here. Active and inactive are the calls of the source. Calls come from the whole dose curve; as a rule, active = well fitted inhibition curve with a large enough effect; inconclusive = small, poorly fitted or top-dose-only effect; inactive = no such curve, though single readings can be large or run the other way.

Experiment: Primary qHTS for small molecule stabilizers of the endoplasmic reticulum resident proteome: Secreted ER Calcium Modulated Protein (SERCaMP) assay (AID 1508630)
Conditions: SH-SY5Y GLuc-SERCaMP (Gaussia luciferase released on ER calcium loss) secretion, thapsigargin, luminescence; series mostly up to 38.4 µM
How it was run: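 The SH-SY5Y reporter protocol was run at 3 concentrations up to 38.3 uM (primary) or 11 concentrations (follow-up): 16 h compound, 100 nM thapsigargin for 4 h, then extracellular luciferase luminescence.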
Potency is the fitted concentration of half-maximal effect.

Row | SMILES | Potency
1 | CC[N+](C)(CC)CCC[n+]1c(-c2ccccc2)c2cc(N)ccc2c2ccc(N)cc21 | inactive
2 | N[C@H](C(=O)O)c1ccc(C(=O)O)c(O)c1 | inactive
3 | O=C(O)Cc1cc2ccccc2nc1C(=O)O | inactive
4 | CC(N)=NCCC[C@H](N)C(=O)O | inactive
5 | N[C@@H]1CCN(O)C1=O | inactive
6 | NC[C@](O)(CS(=O)(=O)O)c1ccc(Cl)cc1 | inactive
7 | CO[C@@]12C[C@@H](COC(=O)c3cncc(Br)c3)CN(C)[C@H]1Cc1cn(C)c3cccc2c13 | inactive
8 | COc1ccccc1NC(=O)Nc1nc(-c2cccnc2)nc2ccccc12 | inactive
9 | CC(C)SC(=N)N | inactive
10 | O=C(O)COc1ccc(OCCNC[C@@H](O)COc2ccccc2)cc1 | inactive
11 | COC(=O)[C@@H]1[C@@H]2C[C@H]3c4[nH]c5ccccc5c4CCN3C[C@@H]2CC[C@@H]1O | inactive
12 | N[C@H](Cc1cnc[nH]1)C(=O)O | inactive
13 | N[C@H](CCC(=O)NCC(=O)O)C(=O)O | inactive
14 | CC1=C(\C=C/C(C)=C/C=C\C(C)=C\C(=O)O)C(C)(C)CCC1 | inactive
15 | CCC(=O)O[C@H](CC(=O)O)C[N+](C)(C)C | inactive
16 | N[C@]1(C(=O)O)CCc2cc(C(=O)O)ccc21 | inactive
17 | C[C@@](N)(C(=O)O)c1ccc(P(=O)(O)O)cc1 | inactive
18 | C[C@H](C[C@H](N)C(=O)O)C(=O)O | inactive
19 | O=C(O)[C@H]1CCCNC1 | inactive
20 | O=C(O)[C@H]1CN(CCCP(=O)(O)O)CCN1 | inactive

Row | SMILES | Potency
21 | NCCC(=O)O | inactive
22 | CCN(Cc1ccncc1)C(=O)[C@@H](CO)c1ccccc1 | inactive
23 | N[C@@H](C(=O)O)c1ccc(P(=O)(O)O)cc1 | inactive
24 | C[C@@](N)(C(=O)O)c1ccc(C(=O)O)cc1 | inactive
25 | N[C@H](C(=O)O)c1nn[nH]n1 | inactive
26 | N[C@H](C(=O)O)[C@@H]1C[C@@H]1C(=O)O | inactive
27 | CNCC[C@H](Oc1ccccc1OC)c1ccccc1 | inactive
28 | C[C@H](N=C(NC#N)Nc1ccncc1)C(C)(C)C | inactive
29 | CC[C@](N)(CCC(=O)O)C(=O)O | inactive
30 | CC(N)=NCCCC[C@H](N)C(=O)O | inactive
31 | C[C@@H](CCc1ccc(O)cc1)NCCc1ccc(O)c(O)c1 | inactive
32 | CC(C)[C@@H]1[C@H]2CC[C@H](C2)[C@H]1N | 1 µM (active)
33 | N[C@H](C(=O)O)c1ccc(C(=O)O)cc1 | inactive
34 | C[C@@H]1C[C@@H]2[C@H]3CCC4=CC(=O)C=C[C@]4(C)[C@]3(F)[C@@H](O)C[C@@]2(C)[C@@]1(O)C(=O)CO | inactive
35 | C=C[C@@]1(C)CC(=O)[C@@]2(O)[C@@]3(C)[C@@H](O)CCC(C)(C)[C@@H]3[C@H](O)[C@H](OC(C)=O)[C@@]2(C)O1 | inactive
36 | N[C@H](CCC(=O)N[C@H](CSN=O)C(=O)NCC(=O)O)C(=O)O | inactive
37 | c1ccc2oc(C3=NCCN3)cc2c1 | inactive
38 | CC(C)(C)NC[C@H](O)COc1cccc2[nH]c(=O)[nH]c12 | inactive
39 | CCC(=O)N[C@@H]1Cc2ccccc2[C@@H](c2ccccc2)C1 | inactive
40 | S=C(S)O[C@@H]1C[C@@H]2C[C@H]1[C@@H]1CCC[C@H]21 | inactive
